# According to the supplement of paper PMC10849652:
# The full data set covers some 7,900 targets. This sample favours those with a hit. About 0.6% of all pairs of compound and target were hits. A number with no mark means an inactive call.
# Compound: C1COCCN1CCN2C3=CC=CC=C3N=C2NC(=O)C4=CC(=CC=C4)[N+](=O)[O-] [IRAK-1-4 Inhibitor I]
# Test: log2 fold change, soluble protein after heating vs DMSO (PISA); higher = thermal stabilisation; K562 cells, 10 uM, 30 min; active = over 0.2 and 3.5 SD of the protein, either way, in both replicates (recomputed)
# Procedure, shortened: (§1)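 K562 cells at 2×10^6 cells/mL were given 10 μM compound for 30 min. Aliquots then went through 3 min of heating across 48°C-58°C, were pooled, and were extracted in PBS with 0.5% NP-40 at 4°C, and the supernatant after 21,000xg for 90 min was quantified by TMTpro 16plex LC-MS/MS with channel sums equalised. Thermal stability relative to control samples, from duplicates, is given as log2 fold change.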
# UniProt O94889, sequence (O94889 whole entry, looked up): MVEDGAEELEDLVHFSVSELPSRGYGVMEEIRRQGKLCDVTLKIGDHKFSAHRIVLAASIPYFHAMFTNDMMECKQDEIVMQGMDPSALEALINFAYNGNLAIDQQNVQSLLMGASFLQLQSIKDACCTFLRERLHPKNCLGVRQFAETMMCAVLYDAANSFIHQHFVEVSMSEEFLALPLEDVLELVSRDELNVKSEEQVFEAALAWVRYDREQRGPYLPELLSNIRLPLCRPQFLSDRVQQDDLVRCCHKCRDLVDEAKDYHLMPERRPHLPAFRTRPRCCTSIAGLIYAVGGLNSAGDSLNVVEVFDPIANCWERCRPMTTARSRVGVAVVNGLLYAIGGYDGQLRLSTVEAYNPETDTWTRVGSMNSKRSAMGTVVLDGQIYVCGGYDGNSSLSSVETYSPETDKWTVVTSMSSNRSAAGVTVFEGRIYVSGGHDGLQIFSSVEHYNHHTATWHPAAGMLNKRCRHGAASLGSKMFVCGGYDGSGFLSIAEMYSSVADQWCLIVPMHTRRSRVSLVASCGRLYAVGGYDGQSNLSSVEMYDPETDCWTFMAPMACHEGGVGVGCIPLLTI
# UniProt Q9UPY8, sequence (Q9UPY8 whole entry, looked up): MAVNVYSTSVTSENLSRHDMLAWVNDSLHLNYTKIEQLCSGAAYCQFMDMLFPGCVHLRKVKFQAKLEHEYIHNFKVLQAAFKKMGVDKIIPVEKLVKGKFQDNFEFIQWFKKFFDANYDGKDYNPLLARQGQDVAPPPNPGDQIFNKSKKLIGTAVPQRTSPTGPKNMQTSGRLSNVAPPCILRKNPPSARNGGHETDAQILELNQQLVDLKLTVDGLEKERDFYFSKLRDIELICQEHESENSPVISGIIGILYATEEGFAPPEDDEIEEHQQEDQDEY
# UniProt P27816, sequence (P27816 whole entry, looked up): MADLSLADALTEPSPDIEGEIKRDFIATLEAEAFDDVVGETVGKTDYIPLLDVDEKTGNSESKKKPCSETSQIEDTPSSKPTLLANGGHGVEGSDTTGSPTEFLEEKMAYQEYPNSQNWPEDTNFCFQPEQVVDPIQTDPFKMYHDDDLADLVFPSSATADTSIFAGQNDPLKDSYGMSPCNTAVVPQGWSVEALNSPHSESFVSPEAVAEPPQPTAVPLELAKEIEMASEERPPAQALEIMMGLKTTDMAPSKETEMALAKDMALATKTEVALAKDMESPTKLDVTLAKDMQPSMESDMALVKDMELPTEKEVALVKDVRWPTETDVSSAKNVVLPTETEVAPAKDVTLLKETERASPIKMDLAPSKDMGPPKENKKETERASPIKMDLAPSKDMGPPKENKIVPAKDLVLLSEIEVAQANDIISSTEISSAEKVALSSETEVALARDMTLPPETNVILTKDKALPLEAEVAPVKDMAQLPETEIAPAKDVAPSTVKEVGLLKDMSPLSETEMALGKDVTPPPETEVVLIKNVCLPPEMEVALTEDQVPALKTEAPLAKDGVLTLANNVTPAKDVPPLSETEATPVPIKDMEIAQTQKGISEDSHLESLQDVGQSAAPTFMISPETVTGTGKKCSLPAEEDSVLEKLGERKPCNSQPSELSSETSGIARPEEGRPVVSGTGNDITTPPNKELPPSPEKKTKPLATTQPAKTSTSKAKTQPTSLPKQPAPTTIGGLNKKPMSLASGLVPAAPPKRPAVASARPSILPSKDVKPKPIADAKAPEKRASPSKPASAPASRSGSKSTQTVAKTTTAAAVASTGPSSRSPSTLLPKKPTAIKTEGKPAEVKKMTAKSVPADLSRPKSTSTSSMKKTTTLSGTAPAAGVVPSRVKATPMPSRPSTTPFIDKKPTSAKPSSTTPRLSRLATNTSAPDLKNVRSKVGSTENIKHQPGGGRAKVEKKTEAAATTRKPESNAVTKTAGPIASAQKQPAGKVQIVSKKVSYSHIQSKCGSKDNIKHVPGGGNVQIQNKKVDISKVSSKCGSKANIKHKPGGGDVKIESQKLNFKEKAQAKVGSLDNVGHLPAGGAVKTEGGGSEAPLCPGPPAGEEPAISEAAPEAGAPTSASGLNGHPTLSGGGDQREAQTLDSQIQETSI
# UniProt P17936, sequence (P17936 whole entry, looked up): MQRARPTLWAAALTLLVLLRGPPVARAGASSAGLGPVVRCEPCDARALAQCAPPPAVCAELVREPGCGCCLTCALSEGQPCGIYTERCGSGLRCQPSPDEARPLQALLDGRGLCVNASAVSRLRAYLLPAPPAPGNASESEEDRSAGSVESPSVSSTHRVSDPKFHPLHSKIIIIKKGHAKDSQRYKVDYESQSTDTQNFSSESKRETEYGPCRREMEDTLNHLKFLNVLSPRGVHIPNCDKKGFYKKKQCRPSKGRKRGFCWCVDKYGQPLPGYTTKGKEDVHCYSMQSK
# UniProt P07948, sequence (P07948 whole entry, looked up): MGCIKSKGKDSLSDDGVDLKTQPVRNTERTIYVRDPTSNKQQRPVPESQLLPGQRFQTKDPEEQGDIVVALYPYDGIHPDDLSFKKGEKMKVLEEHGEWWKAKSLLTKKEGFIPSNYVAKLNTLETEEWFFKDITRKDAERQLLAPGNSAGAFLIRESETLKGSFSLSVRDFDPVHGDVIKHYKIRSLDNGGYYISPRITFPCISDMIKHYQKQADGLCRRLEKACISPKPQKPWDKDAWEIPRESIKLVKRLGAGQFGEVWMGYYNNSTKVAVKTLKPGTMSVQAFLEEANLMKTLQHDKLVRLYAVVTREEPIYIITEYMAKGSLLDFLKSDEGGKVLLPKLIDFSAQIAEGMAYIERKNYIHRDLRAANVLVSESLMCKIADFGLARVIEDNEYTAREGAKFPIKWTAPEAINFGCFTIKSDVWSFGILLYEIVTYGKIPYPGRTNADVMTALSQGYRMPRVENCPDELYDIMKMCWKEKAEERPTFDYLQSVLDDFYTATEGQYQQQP
# UniProt Q9NUN5, sequence (Q9NUN5 whole entry, looked up): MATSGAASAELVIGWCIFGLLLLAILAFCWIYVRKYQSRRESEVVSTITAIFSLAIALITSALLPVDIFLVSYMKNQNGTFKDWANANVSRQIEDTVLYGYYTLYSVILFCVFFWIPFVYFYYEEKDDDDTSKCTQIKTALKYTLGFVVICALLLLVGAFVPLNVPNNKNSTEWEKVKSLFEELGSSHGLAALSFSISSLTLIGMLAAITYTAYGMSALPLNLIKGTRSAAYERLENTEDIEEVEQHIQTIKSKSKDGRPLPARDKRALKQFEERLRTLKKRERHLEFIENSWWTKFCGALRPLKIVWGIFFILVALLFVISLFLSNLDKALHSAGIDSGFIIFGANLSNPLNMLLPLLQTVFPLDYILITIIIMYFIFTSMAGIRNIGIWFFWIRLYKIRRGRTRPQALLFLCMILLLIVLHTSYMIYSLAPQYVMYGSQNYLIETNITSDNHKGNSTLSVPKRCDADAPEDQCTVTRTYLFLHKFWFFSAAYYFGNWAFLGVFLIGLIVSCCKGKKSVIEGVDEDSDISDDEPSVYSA
# UniProt Q13164, sequence (Q13164 whole entry, looked up): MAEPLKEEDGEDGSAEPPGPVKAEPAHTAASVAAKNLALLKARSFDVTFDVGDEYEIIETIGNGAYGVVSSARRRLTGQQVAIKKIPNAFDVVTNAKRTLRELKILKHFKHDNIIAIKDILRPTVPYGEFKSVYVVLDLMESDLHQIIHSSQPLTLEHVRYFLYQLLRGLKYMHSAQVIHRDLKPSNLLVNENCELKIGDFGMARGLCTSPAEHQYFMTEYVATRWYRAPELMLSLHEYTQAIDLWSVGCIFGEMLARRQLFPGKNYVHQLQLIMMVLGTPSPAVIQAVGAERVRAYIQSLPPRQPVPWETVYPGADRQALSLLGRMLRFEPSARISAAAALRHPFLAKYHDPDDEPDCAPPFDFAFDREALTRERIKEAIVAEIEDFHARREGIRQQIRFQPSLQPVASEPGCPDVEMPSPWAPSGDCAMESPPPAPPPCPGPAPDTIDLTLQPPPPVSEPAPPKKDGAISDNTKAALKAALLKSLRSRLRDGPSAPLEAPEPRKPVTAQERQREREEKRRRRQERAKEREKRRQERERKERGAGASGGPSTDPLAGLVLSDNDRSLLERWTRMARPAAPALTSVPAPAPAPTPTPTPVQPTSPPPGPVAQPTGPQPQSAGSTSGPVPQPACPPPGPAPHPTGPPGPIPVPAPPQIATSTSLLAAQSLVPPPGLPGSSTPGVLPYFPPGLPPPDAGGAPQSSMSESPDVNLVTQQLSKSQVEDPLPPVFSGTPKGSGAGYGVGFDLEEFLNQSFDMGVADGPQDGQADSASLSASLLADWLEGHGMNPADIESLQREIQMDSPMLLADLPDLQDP
# UniProt Q9Y573, sequence (Q9Y573 whole entry, looked up): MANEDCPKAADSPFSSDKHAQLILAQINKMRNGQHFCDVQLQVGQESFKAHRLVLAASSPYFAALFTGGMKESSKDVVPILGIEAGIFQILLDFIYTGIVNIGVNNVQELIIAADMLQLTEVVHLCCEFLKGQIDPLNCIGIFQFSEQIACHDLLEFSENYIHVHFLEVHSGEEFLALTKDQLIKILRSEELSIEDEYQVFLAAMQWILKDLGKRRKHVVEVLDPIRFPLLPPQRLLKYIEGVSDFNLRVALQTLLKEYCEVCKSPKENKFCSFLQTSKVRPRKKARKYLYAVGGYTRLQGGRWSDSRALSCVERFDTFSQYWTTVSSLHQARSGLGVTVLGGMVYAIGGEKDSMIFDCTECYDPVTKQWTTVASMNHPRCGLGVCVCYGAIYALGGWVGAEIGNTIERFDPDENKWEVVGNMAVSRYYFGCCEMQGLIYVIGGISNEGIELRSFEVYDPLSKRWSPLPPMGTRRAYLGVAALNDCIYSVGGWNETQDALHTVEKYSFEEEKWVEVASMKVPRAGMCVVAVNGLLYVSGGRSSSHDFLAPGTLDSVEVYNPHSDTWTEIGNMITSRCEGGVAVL
# UniProt Q9NQX7, sequence (Q9NQX7 whole entry, looked up): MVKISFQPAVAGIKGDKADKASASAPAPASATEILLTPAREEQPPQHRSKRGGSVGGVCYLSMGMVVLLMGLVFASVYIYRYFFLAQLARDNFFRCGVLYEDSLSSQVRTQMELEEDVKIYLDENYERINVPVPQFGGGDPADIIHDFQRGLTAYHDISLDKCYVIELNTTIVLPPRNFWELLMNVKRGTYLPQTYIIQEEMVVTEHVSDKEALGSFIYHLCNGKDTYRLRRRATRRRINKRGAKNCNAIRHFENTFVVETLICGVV
row,Target,log2 fold change
1,IKZF1 (UniProt R9R4D9),-0.1
2,MAML1 (UniProt Q92585),0.117
3,IGFBP3 isoform 2 (UniProt P17936),0.115
4,ITPRID2 (UniProt P28290),0.004
5,LRRFIP1 isoform 4 (UniProt Q32MZ4),-0.06
6,ING5 (UniProt Q8WYH8),0.101
7,MAPK11 (UniProt Q15759),-0.22
8,MAPRE3 isoform 2 (UniProt Q9UPY8),-0.384
9,LYN isoform 2 (UniProt P07948),0.04
10,MAP3K20 isoform 2 (UniProt Q9NYL2),-0.164
11,MAPK7 (UniProt Q13164),-0.033

# Compound: C=CC(=O)N1CCC[C@@H](n2nc(-c3ccc(Oc4ccccc4)cc3)c3c(N)ncnc32)C1 [ibrutinib]
# Test: as above
# Procedure, shortened: as §1
row,Target,log2 fold change
1,LMBRD1 (UniProt Q9NUN5),0.036
2,MCOLN3 (UniProt Q8TDD5),-0.17
3,MARCHF3 (UniProt Q86UD3),0.073
4,ITM2C (UniProt Q9NQX7),-0.069
5,MAP4 isoform 5 (UniProt P27816),0.076
6,LPIN3 isoform 2 (UniProt Q9BQK8),-0.041
7,LOX (UniProt P28300),0.074
8,MFAP3 (UniProt P55082),-0.027
9,IKZF1 isoform 2 (UniProt Q13422),0.252
10,IP6K1 (UniProt Q92551),0.05
11,LAPTM4B (UniProt Q86VI4),0.019
12,KMT2C isoform 3 (UniProt Q8NEZ4),0.007
13,MFSD1 isoform 6 (UniProt Q9H3U5),0.017
14,IPP (UniProt Q9Y573),0.041
15,KXD1 (UniProt Q9BQD3),0.092
16,KLHL18 (UniProt O94889),0.082

# Compound: CC(=O)c1cnc2ccc(-c3cc(Cl)c(O)c(Cl)c3)nc2c1N[C@H]1CC[C@H](CN(C)C)CC1
# Test: as above
# Procedure, shortened: as §1
row,Target,log2 fold change
1,IGFBP6 (UniProt P24592),-0.02
2,LMBRD1 (UniProt Q9NUN5),0.026
3,ITM2C (UniProt Q9NQX7),-0.07
4,IGFBP3 isoform 2 (UniProt P17936),0.097
5,MAP4 isoform 5 (UniProt P27816),0.142
6,LRRFIP1 isoform 4 (UniProt Q32MZ4),0.163
7,LPIN3 isoform 2 (UniProt Q9BQK8),-0.164
8,MFAP3 (UniProt P55082),-0.067
9,MAPRE3 isoform 2 (UniProt Q9UPY8),-0.139
10,MED29 (UniProt Q9NX70),-0.215
11,MFSD12 isoform 3 (UniProt Q6NUT3),-0.002
12,LEPROT (UniProt O15243),-0.037
13,IP6K1 (UniProt Q92551),-0.154
14,MAGED1 isoform 2 (UniProt Q9Y5V3),0.03
15,LYN isoform 2 (UniProt P07948),-0.246
16,KMT2C isoform 3 (UniProt Q8NEZ4),-0.02
17,MFSD1 isoform 6 (UniProt Q9H3U5),0.025
18,MAP3K20 isoform 2 (UniProt Q9NYL2),-0.126
19,LRRCC1 (UniProt Q9C099),0.047
20,KIF13A isoform 4 (UniProt Q9H1H9),0.123
21,IPP (UniProt Q9Y573),-0.084
22,KXD1 (UniProt Q9BQD3),-0.073
23,MAPK7 (UniProt Q13164),1.41 (active)
24,KLHL18 (UniProt O94889),0.104
